# KKLEB cytotox = cytotoxicity in KKLEB CF airway cells, primary screen, cytotoxicity control for CF NF-kB inhibitor project, cell-based, uHTS, fluorescence assay plates; 0.36% of 360,000 active; KKLEB CF airway cells viability, ATPlite luminescence, overnight; active compounds read low; cells stimulated with P. aeruginosa culture filtrate; activity change (cytotoxicity), % at 5 µM;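 active = corrected activity change at or below -50% at 5 µM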
# Peg3 prom inh-1 = Peg3 promoter-driven luciferase inhibitors, primary screen, cell-based, HeLa, luciferase luminescence. HeLa PEG-Prom luciferase reporter, overnight. inhibition, % at 20 µM. AID 588405, 2011. 1.7% of 360,000 active;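 active = inhibition of at least 50% at 20 µM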
# Mdm2-MdmX inh = inhibitors of human Mdm2-MdmX association, primary screen, cell-based, luminescence, split luciferase, SaOS-2, uHTS. Protein Mdm4 (Homo sapiens) + E3 ubiquitin-protein ligase Mdm2 (Homo sapiens), …. SaOS-2 split-luciferase Mdm2/MdmX complementation. inhibition, % at 8 µM. 3% of 330,000 active;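 active = inhibition of at least 50% at 8 µM in the primary screen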
# Target sequence (O15151 whole entry, looked up): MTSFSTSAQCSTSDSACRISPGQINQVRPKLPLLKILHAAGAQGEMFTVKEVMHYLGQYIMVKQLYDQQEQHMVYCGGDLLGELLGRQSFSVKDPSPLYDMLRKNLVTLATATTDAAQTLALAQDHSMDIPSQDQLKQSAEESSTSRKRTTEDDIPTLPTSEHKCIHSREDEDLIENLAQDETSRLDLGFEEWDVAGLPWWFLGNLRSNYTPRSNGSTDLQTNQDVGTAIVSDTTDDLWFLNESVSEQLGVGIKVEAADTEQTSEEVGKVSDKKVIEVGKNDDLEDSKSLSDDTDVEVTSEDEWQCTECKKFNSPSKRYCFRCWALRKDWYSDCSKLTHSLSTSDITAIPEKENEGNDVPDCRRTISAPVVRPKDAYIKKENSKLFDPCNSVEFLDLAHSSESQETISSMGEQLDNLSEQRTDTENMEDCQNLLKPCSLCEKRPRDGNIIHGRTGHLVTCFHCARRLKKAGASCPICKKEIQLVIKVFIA
# Target sequence (Q00987 whole entry, looked up): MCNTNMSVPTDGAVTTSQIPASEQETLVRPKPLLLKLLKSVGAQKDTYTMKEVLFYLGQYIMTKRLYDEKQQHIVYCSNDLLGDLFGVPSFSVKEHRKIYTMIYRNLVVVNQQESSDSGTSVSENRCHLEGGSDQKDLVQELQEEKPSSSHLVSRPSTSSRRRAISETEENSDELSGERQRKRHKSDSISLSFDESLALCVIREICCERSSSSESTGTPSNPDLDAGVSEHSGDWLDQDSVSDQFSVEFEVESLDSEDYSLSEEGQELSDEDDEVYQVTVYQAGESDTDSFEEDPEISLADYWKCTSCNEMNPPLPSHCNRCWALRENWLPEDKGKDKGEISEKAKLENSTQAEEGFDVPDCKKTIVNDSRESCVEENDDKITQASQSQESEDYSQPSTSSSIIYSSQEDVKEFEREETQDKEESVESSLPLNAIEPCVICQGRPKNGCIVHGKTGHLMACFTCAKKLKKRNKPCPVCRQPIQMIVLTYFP
# CF NFkB inh = inhibitors of PAF-induced NF-kB signaling, primary screen, cell-based, GFP fluorescence, uHTS; KKLEB NF-kB-GFP reporter, GFP fluorescence overnight; inhibition, % at 5 µM; 0.86% of 360,000 active;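 active = at least 50% inhibition at 5 µM, scaled per plate between neutral and stimulator controls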;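 also: PAF is a Pseudomonas aeruginosa culture filtrate used as stimulus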
# HSP90 inh = HSP90 inhibitors, primary screen, cell lysate, luminescence. Rabbit reticulocyte lysate, luciferase refolding luminescence, 3 h. 0.91% of 290,000 active. inhibition, % at 5.6 µM. AID 1789, 2009. Heat shock protein HSP 90 (rabbit reticulocyte lysate; luciferase refolding);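 active = inhibition above the screen-wide mean plus 3 SD, computed separately per campaign, cut at about 16% in these data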;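 also: inhibitors lower the luminescence because luciferase stays unfolded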
# LGR2 inh = inhibitors of bursicon-induced LGR2 CRE-luciferase signal, primary screen, cell-based, HEK293, CRE-luciferase reporter, bursicon stimulation. Drosophila bursicon receptor LGR2 (rickets). bursicon-stimulated, 4 h. inhibition, % at 9.99 µM. 0.35% of 380,000 active;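 active = drop in luminescence signal, shown as inhibition above about 50% in the replicate tests, limit read from the data, passing the limit was not always enough; inconclusive = probably only some replicates passing the limit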;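 also: agonist challenge used bursicon conditioned medium at about half maximal strength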
# Mdm2-MdmX conf = Mdm2-MdmX complex disruptors, retested hits, confirmation, luminescence, single concentration. shares compounds with Mdm2-MdmX inh. Mdm2-MdmX binding, luminescent assay. inhibition, % at 8 µM. 55% of 10,000 active. AID 489028, 2010
# FLuc counter = full-length luciferase signal inhibition, confirmation, counter-screen for Mdm2/MdmX interaction inhibitor project, cell-based, single concentration, SaOS-2. shares compounds with Mdm2-MdmX inh. SaOS-2 full-length luciferase counterscreen, luminescence. inhibition, % at 8 µM. 77% of 6,200 active;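 active = mean inhibition at 8 µM reaching about 37%, which flags the compound as non-specific, limit read from the data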;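 also: p53-null SaOS-2 cells with luciferase driven by a doxycycline-inducible promoter; compound on cells about two nights before reading with doxycycline added after day one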
# Peg3 prom inh-2 = Peg3 promoter reporter inhibitors, retest, confirmation, cell-based, HeLa, luciferase reporter, single concentration; shares compounds with Peg3 prom inh-1; HeLa PEG-Prom luciferase reporter, luminescence, overnight; inhibition, % at 20 µM; 84% of 1,300 active; AID 602417, 2012;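 active = at 20 µM dose, 40% or more inhibition averaged across four replicates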
# CF NFkB inh conf = inhibitors of PAF-induced NF-kB signaling, retest, confirmation, cell-based, GFP fluorescence, single concentration; shares compounds with CF NFkB inh; KKLEB CF airway cells, overnight; inhibition, % at 5 µM; 64% of 1,300 active; AID 602472, 2012;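 also: stimulus PAF is a Pseudomonas aeruginosa filtrate and not platelet activating factor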
# Numbers stand for hits; i = inactive; ? = inconclusive; nt = no result given. Most compounds without a hit are left out; they make up all but 3.6% or so of the library. Rule as the data show it, unless noted: active = inhibition above about 40%; inactive = the rest.
SMILES,KKLEB cytotox,Peg3 prom inh-1,Mdm2-MdmX inh,CF NFkB inh,HSP90 inh,LGR2 inh,Mdm2-MdmX conf,FLuc counter,Peg3 prom inh-2,others
Cc1ccc(-c2nnc(NC(=O)Cc3ccc(F)cc3)o2)c(C)c1,i,i,i,i,i,nt,nt,nt,nt,
C[C@H]1CN([C@@H](C)CO)C(=O)Cc2cc(NC(=O)CCC(F)(F)F)ccc2O[C@H]1CN(C)C(=O)Nc1ccccc1,nt,nt,nt,nt,nt,i,nt,nt,nt,
COc1ccc(NC(=O)Nc2cccc3c2O[C@H](CN(C)Cc2ccc(-c4ccccc4)cc2)[C@@H](C)CN([C@H](C)CO)C3=O)cc1,i,94,91,59,nt,i,63,i,nt,CF NFkB inh conf=i
COc1cc(/C=C/C(=O)CC(=O)/C=C/c2ccc(O)c(OC)c2)ccc1O,i,64.0,54.5,i,i,nt,i,nt,i,
CCN(c1ccccc1)S(=O)(=O)c1ccc(C(=O)N(CCCN(C)C)c2nc3cc4c(cc3s2)OCO4)cc1,i,52.1,65.0,i,i,i,48.7,47.6,81.1,
Cc1ccc(C(=O)Nc2cnc3ccccc3c2)cc1,i,99.0,81.7,i,87.3,nt,i,nt,94.1,
CCOC(=O)/C=c1/s/c(=C/c2ccc3cc(OC)ccc3c2)c(=O)n1CC(=O)NCC1CCCO1 (stereo unspecified),i,i,nt,i,nt,nt,nt,nt,nt,
COc1cc(OC)cc(C(=O)Nc2ccccc2-c2nnn(CC(=O)Nc3cc(C)on3)n2)c1,i,71,71,i,i,i,i,nt,i,
Cc1cccc(OCC(=O)NCC(=O)N/N=C/c2cc(Br)cc(Br)c2O)c1,i,57,56,i,i,i,77,i,63,
Cc1cc2c(c(/C=C/C(=O)c3ccccc3)c1)OC1(C=C2)Oc2ccccc2C(=O)N1C (stereo unspecified),i,80,91,62,i,50,83,48,99,CF NFkB inh conf=i
C[C@H]1CN([C@@H](C)CO)C(=O)c2cc(C#CC(C)(C)O)cnc2O[C@@H]1CN(C)Cc1cncnc1,nt,nt,nt,nt,nt,i,nt,nt,nt,
C[C@@H]1CN([C@H](C)CO)C(=O)Cc2cc(NS(=O)(=O)c3ccccc3)ccc2O[C@H]1CN(C)S(=O)(=O)c1cn(C)cn1,nt,nt,nt,nt,nt,i,nt,nt,nt,
COc1ccc(-c2[nH]ncc2-c2ccc3c(c2)OCCO3)c(O)c1,i,i,84,89,i,?,90,52,nt,CF NFkB inh conf=102
CCOc1cccc2sc(N(CCCN(C)C)C(=O)c3ccc(S(=O)(=O)N(CC)Cc4ccccc4)cc3)nc12,i,95,84,i,i,i,53,68,97,
Cc1cccc(NC(=O)c2nc[nH]c2C(=O)NCCCNC(=O)c2[nH]cnc2C(=O)Nc2cccc(C)c2)c1,i,93,73,64,nt,i,63,43,nt,CF NFkB inh conf=79
C[C@@H]1CN([C@H](C)CO)C(=O)c2cc(Br)cnc2O[C@H]1CN(C)C(=O)C1CCC1,nt,nt,nt,nt,nt,i,nt,nt,nt,
Cc1cc(/C=C(\C#N)c2nnc(N3CCOCC3)n2-c2ccccc2)c(C)n1-c1ccccc1,nt,nt,i,nt,i,nt,nt,nt,nt,
COc1ccc(-c2cn[nH]c2-c2ccc(OCc3ccc([N+](=O)[O-])cc3)cc2O)cc1,i,i,86,70,i,i,77,i,nt,CF NFkB inh conf=82
COc1ccc(C(=O)NC(=S)Nc2cccc(S(=O)(=O)N3CCOCC3)c2)cc1,i,i,i,i,i,i,nt,nt,nt,
CCOC(=O)N1CCN(C(=O)c2ccc3c(Cl)c4c(nc3c2)CCCC4)CC1,i,i,i,i,i,i,nt,nt,nt,
O=S(=O)(N[C@H]1CC[C@@H](CCn2cc(-c3cccnc3)nn2)O[C@@H]1CO)c1ccccc1,nt,nt,nt,nt,nt,i,nt,nt,nt,
CNC[C@@H]1Oc2cc(C#Cc3ccc(OC)cc3)ccc2S(=O)(=O)N([C@@H](C)CO)C[C@H]1C,nt,nt,nt,nt,nt,i,nt,nt,nt,
COc1ccccc1Cn1c(=O)c2ccccc2n2c(Sc3ncnc4sccc34)nnc12,i,i,76,72,i,nt,i,nt,nt,CF NFkB inh conf=48
COc1ccccc1CNCC(O)Cn1c2ccccc2c2ccccc21 (stereo unspecified),i,111,90,i,i,i,67,50,97,
C[C@H](CO)N1C[C@H](C)[C@@H](CN(C)Cc2ccc(Oc3ccccc3)cc2)Oc2ccc(NS(=O)(=O)c3ccc(Cl)cc3)cc2CC1=O,nt,nt,nt,nt,nt,i,nt,nt,nt,
SMILES,KKLEB cytotox,Peg3 prom inh-1,Mdm2-MdmX inh,CF NFkB inh,HSP90 inh,LGR2 inh,Mdm2-MdmX conf,FLuc counter,Peg3 prom inh-2,others
COc1ccc(-c2oc3ccc(-c4cc(OC)c(OC)c(OC)c4)cc3c2C#Cc2ccccn2)cc1,i,54,85,72,nt,i,64,64,51,CF NFkB inh conf=i
CCCC(=O)NC(c1ccc(C(C)C)cc1)c1ccc2cccnc2c1O (stereo unspecified),i,66.7,80.3,i,i,i,88.1,i,70.0,
Nc1nc(CCl)nc(Nc2cccc3ccccc23)n1,-80.1,64.1,97.4,82.8,i,i,98.3,61.0,72.4,
CCCCCN1C=CC(=C2C(=O)c3ccccc3C2=O)C=C1,-82.4,103.1,77.9,i,79.6,104.1,82.7,i,90.6,
Cc1ccc2c(Cl)c(C(=O)N/N=C/c3cccn3C)sc2c1,i,i,i,i,i,i,nt,nt,nt,
O=C(NNC(=S)Nc1cccc(C(F)(F)F)c1)c1ccccc1Cl,i,i,i,i,i,i,nt,nt,nt,
Nc1ncc(-c2ccccc2)c(-c2ccc(O)cc2O)n1,i,i,61,51,i,i,i,nt,nt,CF NFkB inh conf=69
CCC(=O)NC(c1cccs1)c1cc(Cl)c2cccnc2c1O (stereo unspecified),i,56.0,85.9,i,i,i,75.8,i,58.4,
COc1cc(/C=C/C(C)=O)cc(OC)c1OC,i,i,i,i,i,nt,nt,nt,nt,
C[C@H]1CN([C@@H](C)CO)C(=O)c2cc(C#Cc3cccnc3)cnc2O[C@H]1CN(C)C(=O)CC1CC1,nt,nt,nt,nt,nt,i,nt,nt,nt,
